# Reference: PubChem BioAssay AID2234 (The Scripps Research Institute Molecular Screening Center, 2010)
# Several values for one entry are separate records, joined by “and”; a condition that tells them apart may be missing. Equal entries are not always repeated. About 480 (0.15%) of roughly 320,000 compounds were called active. The sample holds actives, similar compounds and a random draw of the others, so the mix is not that of the screen. Rule as the data show it: active = inhibition above about 33%; inactive = the rest. Some compounds were tested as several samples or in several runs, with calls that do not always agree.
# Target: Lytic switch protein BZLF1 (Epstein-Barr virus (strain B95-8)) (UniProt P03206)
# Sequence (P03206 whole entry, looked up): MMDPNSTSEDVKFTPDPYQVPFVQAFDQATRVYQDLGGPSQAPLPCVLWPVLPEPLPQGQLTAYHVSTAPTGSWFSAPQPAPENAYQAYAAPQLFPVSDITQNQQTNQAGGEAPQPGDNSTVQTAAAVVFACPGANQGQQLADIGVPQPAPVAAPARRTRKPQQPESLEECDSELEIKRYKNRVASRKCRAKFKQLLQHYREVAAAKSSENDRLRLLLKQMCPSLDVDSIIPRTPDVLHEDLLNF
# Test: Zta-DNA interaction blockers, Epstein-Barr virus – biochemical, fluorescence polarization, single concentration, counter-screen for EBNA-1 inhibitor project, primary screen (AID 2234)
# Conditions: ZTA-DNA binding, at 11 µM, stronger effect = higher value
row,Structure (SMILES),inhibition
1,Cc1ccc(Cc2cncc(O)c2)cc1S(=O)(=O)O,-9.54% (inactive)
2,CC(C)C(=O)Nc1nnc(SCC(=O)N2C(C)CCCC2C)s1 (stereo not drawn),-5.72% (inactive)
3,COc1ccc(OC)c(S(=O)(=O)N2CCCC(C(=O)NCCc3ccccc3)C2)c1 (stereo not drawn),-17.4% (inactive)
4,Cc1ccc(Cc2nnc(SCC(=O)Nc3ccc(C)cc3C)[nH]c2=O)cc1,2.99% (inactive)
5,O=C(COc1cccc(F)c1)Oc1ccc(C(=O)c2ccccc2)cc1,12.6% (inactive)
6,CC(=O)Nc1ccc(NC(=O)COC(=O)c2ccccc2C(=O)c2ccccc2)cc1,1.75% (inactive)
7,CCOc1ncccc1C(=O)OCC(=O)N1c2ccccc2CC1C (stereo not drawn),6.32% (inactive)
8,CC(C)N(C(=O)Cn1cc(S(=O)(=O)CC(=O)N2CCOCC2)c2ccccc21)C(C)C,-2.48% (inactive)
9,CCC1Oc2ccccc2N(CC(=O)NCCCN2CCN(CC)CC2)C1=O (stereo not drawn),-3.45% (inactive)
10,O=C(c1cccc(-n2cccc2)c1)N1CCN(S(=O)(=O)c2ccc(F)cc2)CC1,-25.8% (inactive)
11,COC(=O)C1CCN(C(=O)c2cc(=O)[nH]c3ccccc23)CC1,-3.43% (inactive)
12,Cc1ccc(-c2csc(NC(=O)C3=COCCO3)n2)cc1C,-12.1% (inactive)
13,CCOc1cc(-c2noc(CCCC(=O)NC3CCCCC3)n2)ccc1OC,-2.96% (inactive)
14,CCOC(=O)CN(C(=O)CN1CCOCC1)c1ccc(Br)cc1,13% (inactive)
15,O=C(CCn1c(=S)[nH]c2cc3c(cc2c1=O)OCO3)NCc1ccc(Cl)cc1,2.43% (inactive)
16,Cc1ccc(C2=NN(C(=O)CSc3nc(N)cc(N)n3)C(c3ccco3)C2)cc1 (stereo not drawn),0.17% (inactive)
17,COC(=O)[C@H]1[C@H]2C[C@H]3c4[nH]c5ccccc5c4CCN3C[C@@H]2CC[C@@H]1O,-2.53% (inactive) and 42.8% (active)
18,CC1(c2nnc(-c3ccncc3)o2)CC(c2cccnc2)=NO1 (stereo not drawn),-4.98% (inactive)
19,COc1ccc(-c2nonc2NC(=O)c2oc3ccc(F)cc3c2C)cc1OC,-1.66% (inactive)
20,Cc1cccn2c(CNCC(C)Oc3cccnc3)c(C(=O)N3CCOCC3)nc12 (stereo not drawn),13.7% (inactive)
21,COc1ccccc1P(=O)(c1ccccc1)c1ccccc1NC(C)=O (stereo not drawn),6.44% (inactive)

row,Structure (SMILES),inhibition
1,O=C(c1cc(S(=O)(=O)N2CCOCC2)ccc1Cl)N1CCOCC1,17.7% (inactive)
2,O=C(OCC1O[C@@H](OC(=O)c2cc(O)c(O)c(O)c2)[C@@H](OC(=O)c2cc(O)c(O)c(O)c2)[C@@H](OC(=O)c2cc(O)c(O)c(O)c2)[C@@H]1OC(=O)c1cc(O)c(O)c(O)c1)c1cc(O)c(O)c(O)c1 (stereo partly drawn),56.7% (active)
3,CCC1CCC/C1=N\NC(=O)c1ccc(Cl)cc1 (stereo not drawn),4.98% (inactive)
4,O=C(NCCCN1CCOCC1)c1ccc2c(c1)N(Cc1cccc(F)c1)C(=O)c1ccccc1S2,-13.9% (inactive)
5,Cc1ccc(C2NC(=S)NC3=C2N2CCC3CC2)cc1 (stereo not drawn),-11.6% (inactive)
6,Cc1ccccc1CSc1nnc(-c2ccccn2)n1N,-11.1% (inactive)
7,CCn1c(C)nc2cc(C(=O)NNS(=O)(=O)c3ccc(C)cc3C)ccc21,-11% (inactive)
8,CC(NC(=S)NNS(=O)(=O)c1ccc(C(C)(C)C)cc1)c1ccccc1 (stereo not drawn),-5.57% (inactive)
9,Cc1c(C(=O)c2cccc([N+](=O)[O-])c2)c2ccccn2c1CCC#N,-12.6% (inactive)
10,O=C(O)c1cc(S(=O)(=O)N(Cc2ccccc2)c2ccccc2)ccc1Cl,-1.08% (inactive)
11,COc1ccc(S(=O)(=O)/N=C2\C=C(NS(=O)(=O)c3ccccc3)C(=O)c3ccccc32)cc1,7.31% (inactive)
12,CCN(C(=O)COC(=O)c1cc(NS(=O)(=O)c2ccc(Cl)c([N+](=O)[O-])c2)ccc1O)C1CCCCC1,-8.06% (inactive)
13,CC(C)CNC(=O)C(=O)Nc1ccc(N(C)C)cc1,-14.2% (inactive)
14,COC(=O)Nc1ccc(S(=O)(=O)N(C)CC(F)(F)C(F)F)cc1,9.51% (inactive)
15,CCCCNC(=O)C1(O)c2ccccc2NC(=O)N1c1ccc(Cl)cc1 (stereo not drawn),2.71% (inactive)
16,CN1C(=O)/C(=C/c2ccco2)SC1=Nc1cccc(C(=O)O)c1,34% (active)
17,CC(C)(C)C(=O)COC(=O)c1cc(S(=O)(=O)N2CCCCC2)ccc1N1CCOCC1,-4.54% (inactive)
18,Cn1nc(C(F)(F)F)cc1-c1ccc(/C=C(\C#N)C(=O)c2cccc(C(F)(F)F)c2)s1,9.6% (inactive)
19,Cc1cc(C(=O)OC(C)C(=O)NC2CCCCC2C)c(C)o1 (stereo not drawn),-3.44% (inactive)
20,Cc1nc(N)c(Br)c(C)c1Br,10.1% (inactive)
21,COc1ccc(N2CC(NS(=O)(=O)c3ccc4ccccc4c3)CC2=O)cc1 (stereo not drawn),-13.8% (inactive)

row,Structure (SMILES),inhibition
1,CN(C)Cc1c(O)ccc2occ(C(O)c3ccccc3)c12 (stereo not drawn),-10.8% (inactive)
2,CCc1nc2ccccc2n(CCOCCOCCn2c(=O)c(CC)nc3ccccc32)c1=O,-7.86% (inactive)
3,O=C(CC(NCCN1CCOCC1)C(=O)O)Nc1cccc(Cl)c1 (stereo not drawn),5.11% (inactive)
4,CCN1C(=NCC(C)C)N[C@@H](CCc2ccccc2)[C@H](C(=O)NCC(C)C)[C@H]1C,-17.1% (inactive)
5,Cc1ccc(N2CCN(S(=O)(=O)N(C)C)CC2)cc1Cl,10.4% (inactive)
6,CC1CCCCC1NC(=O)c1cn(C)c2ccc(S(=O)(=O)N3CCOCC3)cc2c1=O (stereo not drawn),3.74% (inactive)
7,CCn1c(O)c2ccc(C(=O)N=NC(=O)c3cccnc3)cc2c1O,-7.57% (inactive)
8,O=C(NC1CC1)C1=C[C@H](c2coc3ccccc3c2=O)C[C@H](OCCCCO)O1,-2.42% (inactive)
9,CCOC(=O)CNc1nc(Cl)nc(Nc2ccccc2)n1,3.82% (inactive)
10,CCc1nn(CCCC(=O)Nc2ccc(C)cc2C)c(=O)c2cc3occc3n12,-0.14% (inactive)
11,CC1=CC2=NC(=O)CC(C)(C(=O)N(CC(=O)NC(C)(C)C)Cc3ccccc3)N2C=C1 (stereo not drawn),-6.91% (inactive)
12,O=C(NCc1ccccc1CN1CCCC1)c1cccc(S(=O)(=O)Nc2ccc(F)cc2)c1,3.93% (inactive)
13,COc1cccc(NC(=O)CN2CCN(CC(=O)Nc3ccccc3Cl)CC2)c1,4.73% (inactive)
14,O=C(O)C1CCCN1C1=NS(=O)(=O)c2ccccc21 (stereo not drawn),9.03% (inactive)
15,COc1ccccc1CNS(=O)(=O)c1c(C)[nH]c(C)c1C(=O)N1CCCCC1,-3.2% (inactive)
16,Cc1ccc2c(C)c(C(=O)N3CCN(c4ccncc4)CC3)oc2c1C,1.76% (inactive)
17,CCOC(=O)CN(C(=O)COc1nc(C)cc(C)c1C#N)c1ccc(Cl)cc1,3.1% (inactive)
18,C=C(Cl)COC(=O)C1C2C=CC(C2)C1C(=O)O (stereo not drawn),-6.87% (inactive)
19,CC(C)Oc1ccc(CN2CCC(n3nccc3NC(=O)c3cccnc3)CC2)cc1,6.96% (inactive)
20,O=C(Nc1ccccc1)c1cc2ccccc2[nH]1,-12.6% (inactive)
21,CC(C)C(=O)N1CCC2(CC1)Oc1ccc(F)cc1C(=O)C21CC(c2ccccc2)=NO1 (stereo not drawn),7.48% (inactive)

row,Structure (SMILES),inhibition
1,CC(=O)c1nc(N2C(=O)C3CC=C(C)CC3C2=O)sc1C (stereo not drawn),-6.68% (inactive)
2,Cc1oc(-c2ccccc2Cl)[n+]([O-])c1C,4.54% (inactive)
3,CCOc1ccc(S(=O)(=O)Nc2ccncc2)c(C)c1C,-10.3% (inactive)
4,CS(=O)(=O)Nc1cccc(C2=NN(C(=O)c3cccc(F)c3)C(c3cccs3)C2)c1 (stereo not drawn),-3.98% (inactive)
5,CC(=O)Nc1ccc(NC(=O)C2CCCN2S(=O)(=O)c2cccc(C(F)(F)F)c2)cc1 (stereo not drawn),17.1% (inactive)
6,COC(=O)c1cc(N2CCNCC2)nc2ccccc12,5.41% (inactive)
7,O=C(Nc1cccc(-c2nc3ccccc3[nH]2)c1)c1ccc(C(=O)Nc2cccc(-c3nc4ccccc4[nH]3)c2)cc1,84% (active)
8,O=C(NC1CCCCC1)N1CCc2[nH]c3ccccc3c2C1,-20.7% (inactive)
9,COc1cc(NC(=S)N2CCCC(C)C2)c(OC)cc1Cl (stereo not drawn),1.82% (inactive)
10,CCN1CCN(CCNC(=O)c2ccc(/C=C3/Sc4ccccc4N(Cc4cccc(C)c4)C3=O)cc2)CC1,56.8% (active)
11,COc1cc(C2C(C(=O)c3cccs3)=C(O)C(=O)N2CCN2CCOCC2)ccc1OCCC(C)C (stereo not drawn),-2.28% (inactive)
12,CN(C(=O)C1CCN(c2ncnc3c2nc2n3CCCCC2)CC1)C1CCCCC1,-0.51% (inactive)
13,O=C(N/N=C/c1cccc2cccnc12)[C@H]1C[C@@H]1c1ccccc1,-1.05% (inactive)
14,COC(=O)c1c(-c2ccsc2)oc2ccc(-c3cc(OC)c(OC)c(OC)c3)cc12,-1.27% (inactive)
15,CC1CCC2(CC1)NC(=O)N(CC(=O)c1cccn1C)C2=O (stereo not drawn),-3.24% (inactive)
16,Cn1c(=O)c2c(ncn2CCc2ccccc2)n(C)c1=O,-0.22% (inactive)
17,N#CCSc1nc2ccc(N3CCOCC3)cc2c(=O)n1CCc1ccccc1,-10.6% (inactive)
18,O=C(Nc1ccc2oc(-c3ccccc3F)nc2c1)c1ccco1,15.1% (inactive)
19,O=S(=O)(Nc1ccc2nc(-c3ccco3)[nH]c2c1)c1ccccc1,-14.9% (inactive)
20,COc1ccc(-c2nnc(SC(=O)N3c4ccccc4Sc4ccccc43)o2)cc1,6.65% (inactive)
